AMA1-RON2 inh – AMA1-RON2 (P. falciparum) interaction inhibition; AlphaScreen AMA1-biotinylated RON2 peptide binding; Potency, µM (series often up to 58.2 µM), actives largely listed as inhibitors; hit rate 0.2% among 360,000; AID 720542; also: nearly all actives have a fitted effect of over 45% in size
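AMA1 (3D7) with his tag at 25 nM final met compounds first, then biotinylated RON2 peptide at 25 nM; detection used donor plus acceptor beads, 10 µg/mL apiece, read by AlphaScreen after 30 min at room temperature.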
TbPYK inhibitor – blocks Trypanosoma brucei pyruvate kinase; TbPYK enzyme, Kinase-Glo Plus ATP luminescence, 45 min; Potency, µM (doses to about 76.8 µM), most hits filed as inhibitors; hit rate 0.12% among 410,000; also: nearly all actives have a fitted effect of over 50% in size
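Activity of T. brucei pyruvate kinase was followed by Kinase-Glo Plus luminescence after the enzyme reacted 45 min at room temperature with 130 uM ADP (final) and substrate. Test compounds were added before ADP at multiple concentrations.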
VACV mCherry inh – inhibitors of vaccinia virus infection (mCherry reporter signal) | Vaccinia virus mCherry reporter infection, fluorescence | Potency, µM (highest dose often 36.5 µM), actives largely listed as inhibitors | hit rate 0.63% among 310,000; calls by dose curve; tested in A549 cells; also: nearly all actives have a fitted effect of over 35% in size
RE007 growth inh – less growth of the S. pombe RE007 Vpr strain; hit rate 0.21% among 360,000; Potency, µM (doses to about 92.2 µM), actives largely listed as inhibitors; S. pombe RE007 Vpr strain, BacTiter-Glo ATP luminescence, 24 h; active = well fitted falling curve with a large enough effect; inconclusive = small, poorly fitted or top-dose-only effect; inactive = no such curve, though single readings can be large or run the other way; also: nearly all actives have a fitted effect of over 50% in size
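Fission yeast strain RE007, carrying one chromosomally integrated HIV-1 vpr copy, was seeded at OD 0.01 in PMG+AL medium with 23 nL pinned compound. After 24 h at 30 °C and 99% humidity, viability was read by BacTiter-Glo luminescence.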
Vaccinia Venus – vaccinia inhibition (Venus reporter). Vaccinia virus Venus reporter expression, fluorescence. Potency, µM (doses to about 36.5 µM), actives largely listed as inhibitors. hit rate 0.46% among 330,000; calls by dose curve; tested in A549 cells; also: nearly all actives have a fitted effect of over 30% in size
LmPK inh – LmPK (Leishmania mexicana) enzyme inhibition. Potency, µM (titrated, usually from 57.5 µM), hits mostly inhibitors. hit rate 0.37% among 290,000. Q27686. AID 1721. purified LmPK, Kinase-Glo ATP luminescence, 1 h
Target sequence (Q27686 whole entry, looked up): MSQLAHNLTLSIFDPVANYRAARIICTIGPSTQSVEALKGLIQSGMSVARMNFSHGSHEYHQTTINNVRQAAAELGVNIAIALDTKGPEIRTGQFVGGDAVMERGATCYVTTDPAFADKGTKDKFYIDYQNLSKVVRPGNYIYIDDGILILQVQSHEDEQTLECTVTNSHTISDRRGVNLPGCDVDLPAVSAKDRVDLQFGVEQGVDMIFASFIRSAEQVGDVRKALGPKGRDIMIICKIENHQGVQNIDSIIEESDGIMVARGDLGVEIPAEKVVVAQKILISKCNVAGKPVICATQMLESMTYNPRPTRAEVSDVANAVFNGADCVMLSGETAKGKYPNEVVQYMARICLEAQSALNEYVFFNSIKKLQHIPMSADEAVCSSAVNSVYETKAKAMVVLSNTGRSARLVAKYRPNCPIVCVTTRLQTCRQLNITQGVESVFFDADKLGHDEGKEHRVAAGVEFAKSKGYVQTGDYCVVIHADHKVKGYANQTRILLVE
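Screened at intermediate enzyme activity to detect both inhibitors and activators: LmPK at 0.1 nM, with a 0.5 nM enzyme column as activation reference. PEP 0.5 mM, ADP 0.1 mM; ATP detected by luminescence after 1 h.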
Numbers stand for hits; 0 = inactive; ? = inconclusive; - = no result given; [ ] = dose if it differs, or a comment. Hits are enriched below; roughly 1.3% of the tested compounds scored in any of these assays. Unless noted, calls follow the shape of the dose curve; as a rule, active = well fitted curve in the direction sought with a large enough effect; inconclusive = small, poorly fitted or top-dose-only effect, or another doubt; inactive = no such curve, though single readings can be large; an effect the other way counts as inactive or inconclusive.

SMILES	AMA1-RON2 inh	TbPYK inhibitor	VACV mCherry inh	RE007 growth inh	Vaccinia Venus	LmPK inh
O=C(Nc1ccc2ccccc2c1)c1onc2c1CCCC2	0	0	0	3.5µM	?	0
CCn1cc(CN2CCc3c([nH]c4ccccc34)C2c2ccc(F)c(OC)c2)c(C)n1 (centres undefined)	0	0	?	0	0	0
CN(C)c1ccc(/C=C/c2ccc3ccccc3n2)cc1	0	?	0	?	0	?
O=C(NC1CCCCCC1)c1ccc([N+](=O)[O-])s1	0	0	?	45µM	0	-
CC(=O)Nc1ccc(C(=O)Nc2nc(-c3ccccn3)cs2)cc1	0	0	-	?	-	0
O=C(c1ccc2c(c1)OCO2)N(Cc1cc2ccc(F)cc2nc1N1CCC(O)CC1)CC1CCCO1 (centres undefined)	-	-	0	-	0	-
Cc1c(C(=O)NCc2ccccc2Cl)sc2ncnc(NCC3CCCO3)c12 (centres undefined)	-	-	0	-	0	-
CC1CCCC(NC(=S)Nc2ccc(SC(F)F)cc2)C1C (centres undefined)	0	0	?	0	11.2µM	0
O=C(N/N=C/c1cccnc1)c1[nH]ncc1Br	0	0	0	0	0	18µM
CC(O)(c1cccc(F)c1)c1nc(-c2ccc(Cl)cc2)cs1 (centres undefined)	0	0	0	?	0	-
c1coc(-c2nnc(-c3ccco3)nn2)c1	15.8µM	0	?	14.1µM	0	?
O=C(Nc1ccccc1)c1ccc(CSc2ccccn2)cc1	0	?	0[1.46 µM]	?	0	12.6µM
COc1cc(OC)c2c(-c3cccc(-c4ccc(CO)cc4)c3)cc(=O)oc2c1	0	0	?	0	10µM	-
O=C(O)c1cc[c]([Hg][Cl])cc1	0	17.8µM	0	?	0	-
CC(C)(C)C1=CC(=Nc2ccccc2N)C=C(C(C)(C)C)C1=O	11µM	0	0	0	0	0
Nc1nc(SCC(=O)c2cc3ccccc3o2)n[nH]1	0	0	0	0	0	0
COc1ccc(C2C(=O)N(C3CCCCCC3)CC(=O)N2CCC2=CCCCC2)cc1 (centres undefined)	-	0	0	-	0	-
CCOC(=O)CCS(=O)(=O)c1nc(-c2ccccc2)cc(C(F)(F)F)n1	0	0	11µM	0	?	0
O=c1c2cc3c(nc2ncn1Cc1ccccc1F)CCCC3	-	0	0	-	0	-
COCc1c(C(=O)NC2CCCC2)cnn1-c1nccc(-c2ccco2)n1	-	-	0	-	0	-
COc1ccc(C(=O)N2CCCC(c3nc(SCc4ccccn4)ncc3C)C2)cc1F (centres undefined)	-	-	0	-	?	-
C=C[C@H](CC(C)C)N(Cc1ccccc1)S(=O)(=O)N(Cc1ccccc1)[C@H](C=C)CC(C)C	-	-	0	-	0	-
N#CC(C#N)=c1ccc2c(c1)N1C3=C(CCCC3)CC3CCCCC31N=2 (centres undefined)	?	?	-	0	0	17.8µM
O=C(N/N=C/c1cn(-c2cccs2)nc1-c1ccccc1)c1ccccc1Br	0	0	0	0	?	0
O=C(CSc1cccc[n+]1[O-])c1cc2ccccc2o1	0	0	-	8.91µM	0	0
SMILES	AMA1-RON2 inh	TbPYK inhibitor	VACV mCherry inh	RE007 growth inh	Vaccinia Venus	LmPK inh
CSc1nnc(-c2cccs2)n1-c1ccccc1	0	0	0	0	0	0
COc1cc(-c2ccc(Cl)cn2)cc2c1OCCN(S(=O)(=O)C[C@]13CC[C@H](CC1=O)C3(C)C)C2	-	-	0	-	0	-
O=C(Nc1ccc2c(c1)nc1n2CCSC1)c1ccccc1	0	0	-	0	-	16µM
Brc1ccc2nc(SCCOc3ccccc3)[nH]c2c1	-	0	0	-	0	-
COC(=O)CCS(=O)(=O)c1nc(-c2ccccc2)cc(C(F)(F)F)n1	0	0	-	0	-	0
S=C(Nc1ccc(Cl)cc1)c1nc2ccccc2[nH]1	0	0	?	6.3µM	0	0
N#Cc1ccc2sn(-c3ccccc3)c(=O)c2c1	0	4µM	?	7.9µM	0	-
CCOc1ccc(N2C(=O)CC(N3CCN(c4ccccc4OC)CC3)C2=O)cc1 (centres undefined)	0	0	-	28.2µM	-	0
COC(=O)c1ccccc1-c1cc(C)cc2c1OC(CNC(=O)C1CCCO1)C2 (centres undefined)	-	-	0	-	0	-
O=C(N/N=C/c1ccco1)c1[nH]ncc1Br	-	-	-	-	-	0
COc1cccc(CN2CCC3(CCC(CNC(=O)c4ccco4)O3)CC2)c1OC (centres undefined)	-	-	0	-	0	-
O=C(Nc1ccccn1)c1ccc2c(c1)OCCO2	0	?	0	0	0	?
Cc1ccc(C(=O)CNc2cccc([N+](=O)[O-])c2)cc1	0	0	0	0	0	0
Fc1c(F)c(F)c(N/N=C/c2c[nH]c3ccccc23)c(F)c1F	0	0	?	15.8µM	?	0
Oc1ccccc1-c1nc(NCc2ccco2)c2ccccc2n1	0	0	-	0	-	0
CCOC(=O)CS(=O)(=O)c1nc(-c2ccc(F)cc2)cc(C(F)(F)F)n1	0	0	-	?	10µM	0
COc1ccc(N2C(=O)/C(=C/C=C/c3ccccc3[N+](=O)[O-])C(=O)NC2=S)cc1	0	20µM	0	0	0	0
O[C@@H]1CN(CC2CCCCC2)[C@@H](c2ccc(Cl)cc2)C[C@H]1n1cc(C2CC2)nn1	0	0	?	0	14.1µM	-
Nc1c(C(=O)N2CCOCC2)sc2nc(N3CCOCC3)c3c(c12)CCCC3	0	15.8µM	-	0	-	0
Cc1cnc(SCc2ccccn2)nc1C1CCCN(C(=O)c2coc3c2C(=O)CCC3)C1 (centres undefined)	-	-	0	-	0	-
C=CC[C@@H](CC(=O)N(CCO)Cc1ccccc1)C(=O)N[C@@H](COC(=O)[C@@H](CC=C)Cc1ccc(F)cc1)Cc1c[nH]c2ccccc12	0	0	?	0	10µM	-
Fc1ccc(C2CC(c3ccco3)=Nc3ccccc3S2)cc1 (centres undefined)	0	0	?	25.1µM	0	0
Cc1cc2nc(-c3ccc[nH]c3=O)n(Cc3ccc(F)cc3)c2cc1C	0	0	0	0	0	0
O=C(NCC(=O)N(c1ccc2c(c1)OCO2)C(C(=O)NC1CCCC1)c1ccncc1)c1ccco1 (centres undefined)	40µM	?	0	0	0	0
O=C(NN=Cc1c(O)ccc2ccccc12)c1ccncc1	0	0	2.5µM	0	?	-
CCc1nn2cc(-c3ccccc3)nc2s1	?	?	-	?	-	11µM
CCOc1ccc(NS(=O)(=O)c2ccc(C(=O)NNC(=O)c3ccccc3O)cc2)cc1	0	0	7.08µM	0	?	-
O=C1c2ccccc2-c2onc3ccc(NCc4ccco4)c1c23	0	0	0	28.2µM	0	0
